# Measurements: the supplement of paper PMC10646978
# ± gives the standard deviation.
# Legend:
# Conditions in all cases: modulator concentration 10 µM
# [1] = tested on: RAW-Dual (murine macrophage reporter line); test: NF-kB reporter (SEAP) activity fold change vs agonist alone; higher = enhanced NF-kB activity
# Outline: (§1)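 Compound reached 10 μM final in each well by pin transfer, onto RAW-Dual murine macrophage reporter cells seeded at 50 000 per well in 384-well plates. After 1 hour at 37 °C, the cells were stimulated overnight with a PRR agonist. SEAP in the supernatant was read with QUANTI-Blue at 620 nm absorbance for NF-κB, and Lucia luciferase was read with QUANTI-Luc luminescence for IRF. Each signal was turned into fold change against the mean agonist-only control on the same plate, and two replicate plates were averaged with propagated errors.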
# [2] = tested on: RAW-Dual (murine macrophage reporter line); test: IRF reporter (Lucia luciferase) activity fold change vs agonist alone; higher = enhanced IRF activity
# Outline: as §1
# [3] = tested on: RAW-Dual (murine macrophage reporter line); test: viability score (confluency relative to resting cells, overnight) (fraction); higher = more viable, active = viable (0.7 or more)
# Outline: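 RAW-Dual macrophages in 384-well plates were incubated overnight with compound, final concentration 10 μM. Confluency images from IncuCyte were processed in IncuCyte software into two masks covering all imaged wells. The viability score is each well's confluency relative to resting cells, and a compound met the cutoff when both masks exceeded 70% of resting cells.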
# [4] = agonist: CpG ODN 1826 0.5 ug/mL
Structure (SMILES),"NF-kB reporter [1, 4]",NF-kB reporter ([1]; agonist: LPS 0.1 ug/mL),NF-kB reporter ([1]; agonist: MPLA […]),IRF reporter ([2]; agonist: 3'3'-cGAMP 10 ug/mL),IRF reporter ([2]; agonist: LPS 0.1 ug/mL),IRF reporter ([2]; agonist: MPLA […]),viability score [3]
COc1ccccc1OCCOCCOc1cccc(Br)c1,0.883 ± 0.14,1.05 ± 0.12,0.945 ± 0.087,1.05 ± 0.044,1.27 ± 0.29,1.36 ± 0.24,0.802 (active)
Cc1[nH]c2ccc(Br)cc2c(=O)c1CN1CCCCC1,0.828 ± 0.092,0.97 ± 0.054,0.899 ± 0.054,0.951 ± 0.035,1.25 ± 0.17,0.92 ± 0.091,1 (active)
C=CCc1ccc(O)c(OC)c1,1.05 ± 0.29,0.913 ± 0.095,1.14 ± 0.097,0.524 ± 0.019,1.05 ± 0.14,1.01 ± 0.12,0.659 (inactive)
COc1ccc(CNC(=O)NCC#CCOc2cccc(C(F)(F)F)c2)cc1OC,1.07 ± 0.11,1.07 ± 0.098,0.95 ± 0.063,1.01 ± 0.05,1.09 ± 0.13,1.13 ± 0.29,1.01 (active)
CC1=C(C(=O)OCc2ccc3c(c2)OCO3)C(c2ccc(Cl)c(Cl)c2)NC(=O)N1 (stereo not given),1.04 ± 0.17,1.13 ± 0.083,1.11 ± 0.1,0.458 ± 0.025,0.712 ± 0.093,0.772 ± 0.15,1.01 (active)
CC#C[C@]1(O)CC[C@H]2[C@@H]3CCC4=CC(=O)CCC4=C3[C@@H](c3ccc(N(C)C)cc3)C[C@@]21C,0.955 ± 0.093,0.722 ± 0.15,1.39 ± 0.15,0.863 ± 0.048,0.868 ± 0.033,1.05 ± 0.31,1 (active)
O=C(O)CCCCC1CCSS1 (stereo not given),0.761 ± 0.034,0.968 ± 0.077,1.05 ± 0.056,1.03 ± 0.047,1.33 ± 0.33,1.51 ± 0.52,0.978 (active)
N#CC(=Cc1cn(Cc2ccccc2Cl)c2ccccc12)c1nn(CCO)c(N)c1C#N,0.919 ± 0.077,0.959 ± 0.053,0.91 ± 0.058,0.909 ± 0.063,1.18 ± 0.17,0.936 ± 0.058,1.02 (active)
O=C(NCCOc1cccc2ccccc12)Nc1cc(F)c(F)cc1Cl,0.945 ± 0.11,1.06 ± 0.14,0.854 ± 0.053,0.886 ± 0.027,1.14 ± 0.17,0.878 ± 0.24,1.01 (active)
NC(=O)c1cccnc1,0.89 ± 0.16,0.878 ± 0.33,1.03 ± 0.13,0.912 ± 0.034,0.984 ± 0.22,0.934 ± 0.14,1 (active)
Cc1cccc(C(=O)NC(Nc2ccccc2C(F)(F)F)C(Cl)(Cl)Cl)c1 (stereo not given),0.896 ± 0.079,1.05 ± 0.077,1.22 ± 0.23,0.948 ± 0.05,1.22 ± 0.2,1.26 ± 0.4,1.01 (active)
CC(C)NC(=N)NC(=N)Nc1ccc(Cl)cc1 [Prestw-999],0.806 ± 0.053,1.33 ± 0.1,1.27 ± 0.087,0.994 ± 0.059,1.18 ± 0.12,0.954 ± 0.3,0.994 (active)
COc1cc(C)n(CCNC(=O)c2ccccc2C(F)(F)F)c(=O)c1,0.904 ± 0.039,0.933 ± 0.076,1.12 ± 0.06,1.03 ± 0.055,1.34 ± 0.28,1.51 ± 0.4,0.941 (active)
CN1CCN(C2=NC(=O)C(=Cc3ccc(Cl)cc3Cl)S2)CC1,0.833 ± 0.076,0.86 ± 0.068,1.15 ± 0.099,0.956 ± 0.051,1.42 ± 0.099,1.59 ± 0.18,0.999 (active)
O=C(Cn1c(=O)oc2ccccc21)N1Cc2cncnc2C1,0.853 ± 0.24,1.04 ± 0.052,0.988 ± 0.065,0.921 ± 0.042,0.991 ± 0.15,0.991 ± 0.12,0.998 (active)
Cc1nccn1CC1CCc2c(c3ccccc3n2C)C1=O.Cl (stereo not given),0.82 ± 0.2,0.909 ± 0.28,0.84 ± 0.047,0.889 ± 0.051,1.19 ± 0.23,1.22 ± 0.33,0.638 (inactive)
Cc1ccc(S(=O)(=O)N2CCN(C(C)C)CC2)cc1,1.13 ± 0.11,0.94 ± 0.14,1.01 ± 0.043,0.96 ± 0.17,0.898 ± 0.037,0.994 ± 0.1,0.996 (active)
COc1cc(OC)c(C(=O)CCCN2CCCC2)c(OC)c1.Cl,0.98 ± 0.096,1.01 ± 0.063,1 ± 0.057,0.937 ± 0.081,0.941 ± 0.035,0.899 ± 0.07,1 (active)
O=S(=O)(Oc1cccc2ccccc12)c1ccc(F)cc1,0.832 ± 0.1,0.926 ± 0.096,1.12 ± 0.1,0.789 ± 0.036,1.06 ± 0.064,1.12 ± 0.096,0.999 (active)
Brc1ccc(-c2cc(-c3ccccc3)nc(N3CCCCC3)n2)cc1,0.951 ± 0.2,1.1 ± 0.092,1 ± 0.079,0.859 ± 0.03,1.17 ± 0.11,1.33 ± 0.15,1 (active)
COc1ccccc1C(=O)Nc1ccc(-c2nc3cc(C)ccc3o2)cc1,0.794 ± 0.063,0.996 ± 0.051,1.12 ± 0.11,0.803 ± 0.039,1.55 ± 0.11,1.62 ± 0.14,0.975 (active)
CC[C@@H]([C@H](C)O)n1ncn(-c2ccc(N3CCN(c4ccc(OC[C@@H]5CO[C@@](Cn6cncn6)(c6ccc(F)cc6F)C5)cc4)CC3)cc2)c1=O,0.947 ± 0.14,0.893 ± 0.068,1.07 ± 0.1,1.1 ± 0.055,1.18 ± 0.091,1.36 ± 0.12,1.02 (active)
CCS(=O)(=O)c1ccc(-c2cccc(NC(=O)CC3CCCC3)c2)nn1,1.19 ± 0.099,0.932 ± 0.073,1.01 ± 0.029,0.905 ± 0.033,0.973 ± 0.056,0.926 ± 0.13,0.999 (active)
Cc1ccc(S(=O)(=O)c2ccc(O)c(O)c2)cc1,0.932 ± 0.074,1.02 ± 0.095,1.03 ± 0.086,0.599 ± 0.036,1.31 ± 0.096,1.08 ± 0.12,0.987 (active)
CC1SC(c2ccccc2)NC1=O (stereo not given),1.04 ± 0.08,1.06 ± 0.065,0.952 ± 0.055,0.791 ± 0.026,1.42 ± 0.098,1.2 ± 0.12,0.999 (active)
